In PubChem BioAssay (EPA / NIEHS):
Calls of active or inactive are those of the source. How the source made its calls: active means hit-call score of the fitted dose curve at least 0.9, where 1 is the maximum; inactive means score below 0.9.

Assay: IUF_NPC4_neurite_length_120hr: Leibniz Research Institute for Environmental Medicine (IUF) 120-hour Neuronal Morphology Assay for Neurite Length (NPC4) (AID 2284302)
Protocol: IUF_NPC2-5 is a cell-based, multiplexed assay that uses hNPC, a human primary neural progenitor cells, with measurements taken at 72 or 120 hours after chemical dosing in a 96-well plate. Human neural progenitor cells (hNPC) are generated from human fetal brain cortex at gestational week (GW) 16-19. In the neural progenitor cell migration and differentiation assay (NPC2-5), hNPCs grown as spheres are plated on an extracellular matrix and migrate and differentiate out of the sphere core. The processes radial glia migration, neuronal and oligodendrocyte migration as well as neuronal differentiation, neuronal morphology and oligodendrocyte differentiation are studied using automated phase contrast imaging and automated fluorescence imaging in combination with high content image analysis. In parallel, the cell viability is assessed using an alamar blue viability assay and the cytotoxicity using a lactate dehydrogenase dependent membrane integrity assay.IUF_NPC4_neurite_length_120hr is one of 12 assay components measured from the IUF_NPC2-5 assay. The neurite length at 120 hr is the mean length in um of all neurons (see IUF_NPC3_neuronal_differentiation_120hr) that are identified by the skeletonization algorithm in Omnisphero.Data from the IUF_NPC4_neurite_length_120hr component was analyzed at the endpoint IUF_NPC4_neurite_length_120hr in the positive analysis fitting direction relative to DMSO as the negative control and baseline of activity. Using a type of differentiation reporter, gain or loss-of-signal activity can be used to understand developmental effects.
Culture protocol: After the cell expansion period the cells are cultured for up to four weeks in which they are passaged every week as described in 3.6. Between one to three days after passaging spheres at a size of 0.3 mm are picked for the test method. For the assessment of neural progenitor cell migration and differentiation, the spheres are plated on poly-D-lysine/laminin coated 96-well flat bottom plates in differentiation medium (N2) to initiate migration and differentiation. Thereby one 0.3 mm big sphere is plated in the middle of a well. The differentiation medium consists of DMEM and Ham's F12 at a ratio of 3 to 1 supplemented with 1% N2 and 1% penicillin and streptomycin. Within 5 days NPCs radially migrate out of the sphere core and differentiate into radial glia cells (nestin positive), neurons (TUBB3 positive), oligodendrocytes (O4 positive) and astrocytes (GFAP positive). Cultivation during the test method is performed at 37C and 5% CO2 at a ph of 7.2-7.6.Exposure: 0.3 mm big hNPC are plated in the already prepared test conditions. Exposure starts at day 0 of differentiation and is continued over five days of differentiation until the experiment is terminated. Cells are fed with fresh medium at day 3 of differentiation. Therefore, half of the test condition solution (e.g. solvent control or compound dilution) is replaced by freshly prepared test condition solution.Test Method: Migration distance and cytotoxicity is determined after 72 hours based on brightfield images of each well. The assay is terminated by the assessment of cell viability and cytotoxicity as well as cell fixation after 120 h. Immunocytochemistry is performed for Hoechst positive nuclei, TUBB3 positive neurons and O4 positive oligodendrocytes. On the ICC images, migration after 120 hours, neuronal and oligodendrocyte number, neuronal morphology and neuron/oligodendrocyte specific migration is assessed. immunocytochemical staining (ICC) generates an image for each sphere. The plates are scanned using an automated high content imaging device and all nuclei and their positions are determined automatically based on their intensity and size. Images are imported to the Omnisphero software to run the image analysis that measures the following endpoints. The method is set up for 8 test conditions including 7 compound concentrations and one SC. […]

Question: For `CCc1ccccc1`, which outcome is on record?
Answer: inactive

Question: For `C[C@@H]1CC[C@@H](C(C)(C)O)[C@H](O)C1`, which outcome is on record?
Answer: inactive

Question: Which AC50 does the source give for `BrC1CC(Br)CC(Br)CC(Br)CC(Br)CC(Br)C1` (stereo unspecified) here?
Answer: 1.04 µM (active)

Question: With `CC(=O)N[C@@H](CC(=O)O)C(=O)O` as the compound, how does the outcome read?
Answer: inactive

Question: Which outcome does the source give for `C[C@@H]1CCO[C@H]2Cn3cc(C(=O)NCc4ccc(F)cc4F)c(=O)c(O)c3C(=O)N12` here?
Answer: inactive

Question: For `F`, which outcome is on record?
Answer: inactive

Question: For `CCCCOCCOP(=O)(O)OCCOCCCC`, which outcome is on record?
Answer: inactive

Question: For `Cc1[nH]n(C)c(=O)c1C(=O)c1ccc(C(F)(F)F)cc1S(C)(=O)=O`, which outcome is on record?
Answer: inactive

Question: Which outcome does the source give for `CC(C)O` here?
Answer: inactive

Question: For `CN(C)CCCn1cc(C2=C(c3c[nH]c4ccccc34)C(=O)NC2=O)c2ccccc21`, which AC50 is on record?
Answer: 4.06 µM (active)

Question: With `CC(C)c1nn(C(=O)NC(C)(C)C)c(=O)n1N` as the compound, how does the outcome read?
Answer: inactive

Question: For `CC(CNC(=S)[S-])NC(=S)[S-].[Zn+2]` (stereo unspecified), which AC50 is on record?
Answer: 50 µM (active)

Question: Which outcome does the source give for `CC(=O)OC/N=[N+](\C)[O-]` here?
Answer: inactive

Question: With `O=C1CC2(CCCC2)CC(=O)N1CCCCN1CCN(c2ncccn2)CC1` as the compound, how does the outcome read?
Answer: inactive

Question: Which outcome does the source give for `CCCCCC(C)(CC)C(=O)NC` (stereo unspecified) here?
Answer: inactive

Question: With `CCCCCC=C(C)C(CC)CCO` (stereo unspecified) as the compound, how does the outcome read?
Answer: inactive
